FXN GAA850 act = activators of GAA850 frataxin (FXN) promoter | activation, % at 6 µM | actives 0.56% (n = 360,000) | AID 540364 | HEK293 lucGAA850 FXN promoter luciferase reporter, 24 h; percent of 10 µM SAHA response;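 active = activation above the average of all compounds screened plus 3 SD, cutoff fixed separately per campaign, cut at about 7.5% in these data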;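 also: 0% = DMSO wells and 100% = 10 µM SAHA wells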
HSP90 refold inh = HSP90 refolding inhibition in rabbit reticulocyte lysate; AID 1789; actives 0.91% (n = 290,000); inhibition, % at 5.6 µM; luciferase refolding luminescence, 3 h;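 active = inhibition above the screen-wide mean plus 3 SD, computed separately per campaign, cut at about 16% in these data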;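 also: 0% = DMSO wells and 100% = 60 µM geldanamycin wells; inhibitors lower the luminescence because luciferase stays unfolded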
HSF-1 act = increases HSF-1 driven luciferase reporter signal | NIH3T3-HGL HSF-1 luciferase reporter, MG132, 8 h; 100% = twice DMSO control signal | activation, % at 9 µM | actives 1.7% (n = 300,000) | AID 504408;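 active = mean replicate activation of at least 50% with a set share of replicates each reaching 50%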;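 also: 0% = median of the neutral control wells and 100% = twice that signal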
AHR activator = activators of human aryl hydrocarbon receptor | P35869 | AHR-responsive luciferase reporter cells, luminescence | activation, % at 5 µM | actives 2.5% (n = 320,000) | AID 2796; in the data active = activation above about 47%;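 also: 0% = vehicle wells and 100% = reference agonist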
NR0B1 inh = NR0B1 (DAX1) inhibition | P51843 | HEK293 Gal4-DAX1 luciferase reporter, luminescence | inhibition, % at 6.75 µM | actives 0.99% (n = 340,000) | AID 504766;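 active = inhibition above the mean over all tested compounds plus 3 SD, cut at about 4.2% in these data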;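 also: 0% = DAX1-transfected cells with DMSO and 100% = empty-vector control cells with DMSO; inhibition shows as a rise in luminescence from relieved DAX1 repression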
Target sequence (P51843 207-470 limits assumed): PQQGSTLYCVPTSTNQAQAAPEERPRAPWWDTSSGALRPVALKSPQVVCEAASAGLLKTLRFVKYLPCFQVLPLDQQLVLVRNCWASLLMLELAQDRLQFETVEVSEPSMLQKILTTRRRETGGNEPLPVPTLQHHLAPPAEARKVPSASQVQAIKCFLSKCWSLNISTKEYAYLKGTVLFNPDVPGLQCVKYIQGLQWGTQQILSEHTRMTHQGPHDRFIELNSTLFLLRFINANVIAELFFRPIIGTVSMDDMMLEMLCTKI
HSF1 inhib = HSF1 inhibition. NIH3T3-HGL HSE-luciferase, MG132-induced, luminescence 8 h; active compounds read low. activity change, negative = inhibition, % at 7.5 µM (by protocol). actives 0.77% (n = 300,000);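 active = more than half of replicate wells show activity change below -50%, luminescence cut by over half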;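 also: luciferase reports HSF-1 transcriptional activity via heat shock element; 0% = median of DMSO wells and -100% = zero luminescence signal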
AHR act cf = human AHR activation, confirmation. activation, % at 9 µM. actives 87% (n = 2,300). human cells, AHR-responsive luciferase reporter, luminescence. shares compounds with AHR activator; in the data active = activation above about 49%;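 also: HepG2 hepatoma cells carrying a DRE-driven firefly luciferase reporter; 0% = vehicle wells and 100% = reference agonist wells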
PXR counter = counter-screen for AHR activators: human PXR activators; shares compounds with AHR activator; cell-based PXR reporter, luciferase luminescence; actives 88% (n = 2,300); activation, % at 11.6 µM; in the data active = activation above about 11%;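 also: human hepatoma DPX-2 cells expressing full-length human PXR; 0% = DMSO and 100% = reference agonist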
* marks the source's active call; other numbers are inactive results; / = no result shown. Sampled rows, rich in hits. Any-hit rate of the full collection: about 5.9%.

SMILES	FXN GAA850 act	HSP90 refold inh	HSF-1 act	AHR activator	NR0B1 inh	HSF1 inhib	AHR act cf	PXR counter
NC(=S)NN=Cc1ccc(-c2ccc(S(=O)(=O)Nc3ncccn3)cc2)o1	0	/	/	10	3	/	/	/
CCc1cc(C(=O)N/N=C/c2c(C)[nH]c3ccccc23)cs1	-1	3	4	99*	1	6	83*	28*
Cc1ccsc1C1CC(=O)Nc2ccccc2S1 (stereo not given)	0	4	16	88*	-2	13	112*	39*
Cc1nc(NCc2ccccc2)sc1C(=O)Nc1ccccc1	3	4	-3	12	0	2	/	/
Cc1cc(C(=O)N/N=C/c2ccc(C)s2)n[nH]1	3	1	15	97*	0	14	89*	24*
N=C(N)N=Nc1c(O)[nH]c2ccc(Br)cc12	3	0	12	93*	0	-2	88*	28*
Cc1cc(-c2ccc(Cl)cc2)c2cnn(C(C)C)c2n1	2	-1	10	5	-2	-3	/	/
O=c1[nH]ncc(N/N=C\c2ccncc2)c1Cl	3	6	6	41	1	2	/	/
O=C(Nc1ccc(Cl)cc1)c1ccc2nsnc2c1	3	-3	42	85*	4	19	143*	12*
CN(C)c1cc(-c2ccc(C#N)cc2)oc(=O)c1Cl	0	0	3	-5	/	-3	/	/
O=C(Nc1ccc(Cl)cc1)c1cccc(NC2=NC3CS(=O)(=O)CC3S2)c1 (stereo not given)	2	-3	-6	182*	1	-4	117*	19*
CCc1c(C)sc(NC(=O)c2cccs2)c1C#N	5	-6	2	90*	1	7	90*	39*
CCc1nc2ccc(C(=O)NCCN3CCCC3)cn2c1N(C)Cc1ccc(OC)cc1	0	/	/	/	/	/	/	/
CCN(CC)S(=O)(=O)c1cccc(C(=O)Nc2nc3cc4c(cc3s2)OCCO4)c1	0	-1	-10	-1	-5	5	/	/
O=C(Cn1nnc(-c2ccccc2NC(=O)c2cccs2)n1)Nc1ccccc1	-1	0	0	2	-1	7	/	/
COc1cccc(S(=O)(=O)N(C)C[C@H]2OCc3cn(nn3)CCCC(=O)N([C@H](C)CO)C[C@@H]2C)c1	0	/	/	/	2	/	/	/
COc1c(C(=O)Nc2nnc(C3CC3)s2)csc1Cl	4	-1	-22	113*	2	-7	157*	79*
CC(C)c1ccc(Nc2nc(NCc3ccco3)nc(N3CCOCC3)n2)cc1	2	2	27	85*	-1	14	86*	32*
COc1cc(NC(=O)c2cccs2)c(OC)cc1NC(=O)c1ccco1	3	7	-14	94*	-2	-2	117*	10*
Cc1ccc(C(=O)NCCNc2ccc(Cl)cc2[N+](=O)[O-])o1	0	-2	10	5	0	4	/	/
Nc1cccc(Nc2ncnc3ccccc23)c1	2	0	-12	152*	3	3	65*	/
Fc1ccc(Br)cc1/C=N/N1CCN(c2ccccc2)CC1	1	-1	9	120*	-1	10	117*	18*
Cc1nnc(SCC(=O)NCc2ccc3c(c2)OCO3)s1	2	7	3	2	0	-3	/	/
Cc1cc2nc(C)n3c4ccccc4nc3n2n1	-1	11	-7	85*	-1	-6	127*	13*
COc1ccc(Cl)cc1C(=O)OCC(=O)Nc1cccnc1Cl	2	/	/	2	0	/	/	/
SMILES	FXN GAA850 act	HSP90 refold inh	HSF-1 act	AHR activator	NR0B1 inh	HSF1 inhib	AHR act cf	PXR counter
Cc1ccc(-n2c(C)nc3oc4ccccc4c(=O)c3c2=O)cc1	2	0	24	91*	2	18	99*	11*
Cc1nn(-c2ccccc2)c(N)c1-c1ccccc1	6	2	23	3	-1	9	/	/
O=C(NNC(=O)c1ccccc1O)c1ccc(Cl)c(S(=O)(=O)N2CCc3ccccc32)c1	-2	/	-1	21	-3	5	/	/
COc1ccc(S(=O)(=O)N(C)Cc2ccc3c(c2)OCCO3)cc1	1	/	/	2	0	/	/	/
c1ccc(Oc2ccc(-c3ccnc4ncnn34)cc2)cc1	1	-4	29	0	-1	5	/	/
COc1cc(/C=N/Nc2snc(SC)c2C#N)cc(OC)c1OC	-3	1	5	2	-3	9	/	/
COc1ccc(NC(=O)c2c(Cl)nc3ccccn23)cc1	1	3	32	86*	-1	20	47	10
Cc1c(CN2CCC(n3nccc3NC(=O)C3CC3)CC2)[nH]c2ccccc12	0	0	5	85*	1	0	82*	43*
Cc1cc(OC(C)C(=O)NCc2cccnc2)c2c(C)cc(=O)oc2c1 (stereo not given)	-2	1	2	7	1	-5	/	/
COC(=O)Nc1ccc(S(=O)(=O)N2CCCC(C(=O)N3CCN(C)CC3)C2)cc1 (stereo not given)	3	3	-4	-2	-1	-1	/	/
O=C(Nc1ccc(OC(F)(F)F)cc1)c1ccc2nccnc2c1	3	-2	15	86*	-2	3	81*	15*
CCCc1cc(=O)n2[nH]c(-c3ccc(Br)cc3)cc2n1	3	-6	15	104*	1	10	110*	47*
O=C(CSc1ncn(-c2ccccc2)n1)NCc1ccccc1	-1	-4	9	1	1	-9	/	/
CCc1noc(N)c1C(=O)Nc1ccc(F)c(Cl)c1	2	4	-35	80*	-1	-16	109*	12*
O=C(Nc1cc(F)cc(F)c1)c1ccc(NCCCN2CCCCCC2)c([N+](=O)[O-])c1	0	5	3	83*	-2	8	118*	29*
CCOc1ccc(C(=O)C2CCN(CC(=O)Nc3ccccc3N3CCOCC3)CC2)cc1	2	-5	-4	-4	0	14	/	/
CCOC(=O)c1c(NC(=O)CC)sc(C(=O)N2CCCCC2)c1C	3	5	/	10	-1	/	/	/
O=S(=O)(c1ccc(F)cc1)N1CCN(C(=S)NC2CC2)CC1	0	/	/	0	0	/	/	/
COc1ccccc1-c1noc(CCCC(=O)NC2CCCCC2)n1	-1	2	11	0	0	-10	/	/
Cc1cc(NC(=O)CSc2nc(=O)cc(N)n2-c2ccc(C)c(C)c2)no1	-1	2	33	-2	0	14	/	/
Cc1onc(-c2ccccc2)c1C(=O)NCc1ccc(Cl)cc1	1	3	15	/	1	-6	/	/
